Hits are enriched below; roughly 8.5% of the tested compounds scored in any of these assays.
ALDH1A1 inh: blocks purified human ALDH1A1 activity; P00352; Purified ALDH1A1, NADH fluorescence, propionaldehyde substrate; Potency, µM (doses to about 75.3 µM), for inactives: at the top dose activity, negative = inhibition, actives largely listed as inhibitors; 220,000 tested, 7.3% active; AID 1030;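 further: potency means the concentration at half of the fitted maximal effect; plate controls were no enzyme wells and a reference inhibitor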
Target sequence (P00352 whole entry, looked up): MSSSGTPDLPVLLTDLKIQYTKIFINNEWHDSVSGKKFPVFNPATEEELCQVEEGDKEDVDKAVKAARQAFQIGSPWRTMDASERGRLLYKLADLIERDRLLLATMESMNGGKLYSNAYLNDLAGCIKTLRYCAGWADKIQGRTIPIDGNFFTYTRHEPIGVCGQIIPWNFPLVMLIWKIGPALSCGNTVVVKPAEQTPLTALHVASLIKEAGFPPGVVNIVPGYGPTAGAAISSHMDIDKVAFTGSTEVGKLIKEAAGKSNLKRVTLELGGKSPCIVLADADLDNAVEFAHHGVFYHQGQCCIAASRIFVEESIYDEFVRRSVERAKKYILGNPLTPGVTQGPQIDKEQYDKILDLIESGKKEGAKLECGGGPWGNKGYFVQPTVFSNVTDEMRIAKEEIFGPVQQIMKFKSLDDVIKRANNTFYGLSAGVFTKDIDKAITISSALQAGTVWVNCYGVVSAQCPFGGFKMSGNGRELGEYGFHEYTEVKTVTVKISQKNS
NPSR antagonist: antagonists of human neuropeptide S receptor cAMP signaling. CHO-NPSR cells, cAMP TR-FRET, antagonist mode. 220,000 tested, 1% active. AID 1461. Q6W5P4. Potency, µM (doses to about 38.3 µM), without a hit: top-dose activity change, negative = inhibition, actives largely listed as inhibitors; active means well fitted curve in the direction sought with a large enough effect; inconclusive means small, poorly fitted or top-dose-only effect, or another doubt; inactive means no such curve, though single readings can be large; an effect the other way counts as inactive or inconclusive; further: potency means the concentration at half of the fitted maximal effect; nearly all actives have a fitted effect of over 50% in size
FBPA coupling cs: counter-screen for Giardia aldolase inhibitors: coupling enzyme system; coupling enzyme system counterscreen, AmpLite Red fluorescence; activity change, negative = inhibition, % at 58.2 µM, hits read low; 290,000 tested, 0.67% active; in the data active means activity change below about -30%
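Counterscreen of the coupled detection system alone, without aldolase: glyceraldehyde-3-phosphate coupling enzymes plus AmpLite Red readout. Compounds at 57.5 uM final, 10 min RT preincubation, 20 min RT reaction, fluorescence 525/598 nm.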
RGS12 GoLoco inh: RGS12 GoLoco-Gai1 interaction inhibition. P63096. Gai1:RGS12 GoLoco peptide FP, rhodamine, 10 min. Potency, µM (highest dose often 61.6 µM), without a hit: top-dose activity, negative = inhibition, hits mostly inhibitors. 230,000 tested, 0.44% active. AID 880; active means well fitted inhibition curve with a large enough effect, not every such curve was filed as active; inactive means no such curve, though single readings can be large or run the other way; further: potency means the concentration at half of the fitted maximal effect; nearly all actives have a fitted effect of over 30% in size
JMJD2E inh: inhibitors of human JMJD2E histone demethylase. Potency, µM (top dose mostly 57.1 µM), for inactives: at the top dose activity change, negative = inhibition, most hits filed as inhibitors. 230,000 tested, 1.6% active. JMJD2E catalytic domain, FDH-coupled NADH fluorescence (FDH is formaldehyde dehydrogenase). B2RXH2;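 further: potency means the concentration at half of the fitted maximal effect; 0% = wells with enzyme and -100% = buffer wells without enzyme; nearly all actives have a fitted effect of over 50% in size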
Sfp PPTase inh: Sfp phosphopantetheinyl transferase inhibition. Q9F4F7. 310,000 tested, 3.5% active. AID 1490. Potency, µM, for the others: largest response in the series, negative = inhibition, actives largely listed as inhibitors. Biochemical Sfp PPTase activity, qHTS; active means well fitted curve in the direction sought with a large enough effect; inconclusive means small, poorly fitted or top-dose-only effect, or another doubt; inactive means no such curve, though single readings can be large; an effect the other way counts as inactive or inconclusive;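 further: the enzyme is Sfp with the accession as filed and its product quenches rhodamine fluorescence; potency means the concentration at half of the fitted maximal effect; 0% = enzyme reaction without inhibitor and -100% = no enzyme wells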
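Sfp 15 nM + cpd, 15 min RT; start w/ rhodamine-CoA 5 uM, BHQ-2-YbbR 12.5 uM (final); 50 mM Hepes pH 7.6, 10 mM MgCl2, 0.01% NP-40, 0.01% BSA; read 525/598 nm at 0 and 30 min.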
Active calls of the source: *; [ ] = another dose, or the depositor's remark. Unless noted, the call rests on the fitted dose curve; in most records, active means well fitted inhibition curve with a large enough effect (not every such curve was filed as active); inconclusive means small, poorly fitted or top-dose-only effect, or another doubt; inactive means no such curve, though single readings can be large or run the other way. Unless noted, on the % scale 0 is the no-effect control and ±100 the full control effect.

For Cn1c(-c2ccccc2)cnc1SCc1nc2ccccc2c(=O)[nH]1 the results were ALDH1A1 inh 31.6µM*, NPSR antagonist -2.9%[46.1 µM], FBPA coupling cs -1.3, RGS12 GoLoco inh -1.3%, JMJD2E inh -6.4% and Sfp PPTase inh -8.7%.
For COc1ccccc1NS(=O)(=O)c1cc(NC(=O)/C=C/c2cccs2)ccc1N1CCOCC1 the results were ALDH1A1 inh inconclusive, NPSR antagonist -15.3%, FBPA coupling cs 2.4, RGS12 GoLoco inh 17.8%, JMJD2E inh -27.3% and Sfp PPTase inh -5.0%.
`Cc1cccc(NC(=S)N(CCN(C)C)Cc2cccs2)c1` gave ALDH1A1 inh -2.3%, NPSR antagonist 0.1%, FBPA coupling cs 0.9, RGS12 GoLoco inh 0.1%, JMJD2E inh -6.3% and Sfp PPTase inh 18.7%.
Screening NC(=O)C1CCN(C2=C(Cl)C(=O)c3ccccc3C2=O)CC1 returned ALDH1A1 inh inconclusive, NPSR antagonist 10µM*, FBPA coupling cs -50.7*, RGS12 GoLoco inh -41.1%, JMJD2E inh 7.2% and Sfp PPTase inh 17.8µM*.
For NC(=O)CN1C(=O)C(O)(CC(=O)c2ccccc2O)c2ccccc21 (stereo not given) the results were ALDH1A1 inh inconclusive, NPSR antagonist 11.5%[46.1 µM], FBPA coupling cs -4.3, RGS12 GoLoco inh 8.4%, JMJD2E inh 3.9% and Sfp PPTase inh 9.3%.
`COC(=O)C1=C[C@@H](C(=O)OC)C2C3=C(C(=O)[C@]2(CC(C)C)NC(=O)c2ccccc2)[C@H](C)n2c(=O)n(C)c(=O)n2[C@@H]3C1` (stereo not given in full) gave FBPA coupling cs -1.0 and Sfp PPTase inh 19.2%.
Screening O=C(Nc1ccc(N2CCCC2)cc1)C(c1ccccc1)c1ccccc1 returned ALDH1A1 inh -6.5%, NPSR antagonist inconclusive, FBPA coupling cs -4.3, RGS12 GoLoco inh 14.7%, JMJD2E inh -9.7% and Sfp PPTase inh 50.1µM*.
COc1cccc(CNCc2ccc(SC)cc2)c1OC was read as ALDH1A1 inh 1.8%, NPSR antagonist -6.0%[46.1 µM], FBPA coupling cs 1.7, RGS12 GoLoco inh 4.2%, JMJD2E inh 8.3% and Sfp PPTase inh -18.1%.
`CCN(CC)C(CNC(=O)c1cc(=O)[nH]c2ccccc12)c1ccccc1Cl` (stereo not given) gave FBPA coupling cs 0.9 and Sfp PPTase inh 6.9%.
For CC1=NOC(=O)/C1=C\c1ccc(-c2cc(Cl)ccc2Cl)o1 the results were ALDH1A1 inh 3.55µM*, NPSR antagonist 10µM*, FBPA coupling cs -3.4, RGS12 GoLoco inh -12.3%, JMJD2E inh -8.3% and Sfp PPTase inh 17.8µM*.
`Cc1nnc(NC(=O)CSc2ccc(-c3ccco3)nn2)s1` gave ALDH1A1 inh 7.08µM*, NPSR antagonist 1.6%, FBPA coupling cs -2.4, RGS12 GoLoco inh 4.5%, JMJD2E inh inconclusive and Sfp PPTase inh 25.1µM*.
Screening COc1ccc(-n2c(C)cc(C=O)c2C)cc1Cl returned ALDH1A1 inh 1µM*, NPSR antagonist -9.0%[46.1 µM], FBPA coupling cs 1.3, RGS12 GoLoco inh 12.4%, JMJD2E inh -7.7% and Sfp PPTase inh 1.4%.
For COc1ccc(COc2ccc(C3C(S(=O)(=O)c4ccccc4)CON3C)cc2OC)cc1 (stereo not given) the results were ALDH1A1 inh 8.91µM*, NPSR antagonist -2.3%, FBPA coupling cs 0.7, RGS12 GoLoco inh -4.4%, JMJD2E inh -3.2% and Sfp PPTase inh 14.9%.
For O=C(/C=C\c1ccc(O)c(O)c1)O[C@@H](Cc1ccc(O)c(O)c1)C(=O)O the results were ALDH1A1 inh -0.9%, FBPA coupling cs -6.7, RGS12 GoLoco inh 10µM*, JMJD2E inh 4.47µM* and Sfp PPTase inh 50.1µM*.
For COc1ccc(N2CCN(C(C)C(=O)N3CC(C)OC(C)C3)CC2)cc1 (stereo not given) the results were ALDH1A1 inh inconclusive, NPSR antagonist 18.0%, FBPA coupling cs -0.3, RGS12 GoLoco inh -1.9%, JMJD2E inh 22.4µM* and Sfp PPTase inh inconclusive.
Screening CCOC(=O)C1CCCN(S(=O)(=O)c2ccc(S(N)(=O)=O)cc2)C1 (stereo not given) returned ALDH1A1 inh inconclusive, NPSR antagonist 16.3%, FBPA coupling cs 3.6, RGS12 GoLoco inh 5.8%, JMJD2E inh 8.9% and Sfp PPTase inh 21.9%.
Screening COc1cccc(/C=N/Nc2ccc(C(=O)O)cc2)c1O returned ALDH1A1 inh 10.9%, NPSR antagonist -33.6%, FBPA coupling cs 0.7, RGS12 GoLoco inh 10.5%, JMJD2E inh -19.5% and Sfp PPTase inh -18.5%.

Screens deposited in PubChem BioAssay by National Center for Advancing Translational Sciences (NCATS).
